Assay results from PubChem BioAssay (NCATS).
Inconclusive results are not listed. Active and inactive are the calls of the source. Calls follow the shape of the dose curve; as a rule, active = well fitted cell-killing curve with a large enough effect; inconclusive = small, poorly fitted or top-dose-only effect, or effect the other way; inactive = no such curve, though single readings can be large or run the other way.

test: qHTS of pediatric cancer cell lines to identify multiple opportunities for drug repurposing: Confirmatory screen for MG 63 (6-TG R) cells (AID 1347119); settings: MG-63 (6-TG resistant) osteosarcoma viability; series mostly up to 45.9 µM; also: nearly all actives have a fitted effect of over 55% in size
Description: Drug repurposing or repositioning has been offered as a strategy for drug development in oncology programs. This approach has special potential for childhood cancers and other rare or orphan diseases, where the expected return on new drug development has been a disincentive to pharmaceuticals.
In this project we exploit the poly-pharmacology of drugs to discover new indications via phenotypic screening of a panel of 19 well-characterized cell lines derived from solid tumors seen in children and adolescents. The goal is to identify approved drugs with previously unrecognized anticancer properties that has the potential to reveal new mechanisms and biological processes involved in carcinogenesis or drug resistance. We employed a titration-based paradigm (quantitative high-throughput screening or qHTS), where all compounds were tested at multiple concentrations for their effect on cell viability. Concentration-response curves (CRCs) were derived directly from the primary screen, and both potency and efficacy values were used to identify compounds with robust bioactivity profiles. We screened the NIH Chemical Genomics Center (NCGC) Pharmaceutical Collection (NPC) and Mechanism Interrogation Plate (MIPE) small molecule collections of approved and investigational compounds against these cell lines; and measured metabolically active cells after 48 hours of compound treatment as a proxy for cell viability.
Assay Submitter: Nathalia J. Martinez, National Center for Advancing Translational Sciences, National Institutes of Health, Rockville, MD, USA; email: natalia.martinez@nih.gov
[1] Shen, M et al. Quantitative high-throughput phenotypic screening of pediatric cancer cell lines identifies multiple opportunities for drug repurposing. Oncotarget 2017 Dec 19;9(4):4758-4772. PMID 29435139.
The cells were obtained from University of North Carolina (UNC), Pediatric Preclinical Testing Program (PPT), and Coriell Institute (CI).
qHTS cell viability assay:
Cells were assayed in growth media at a density of 500-1,000 cells/well. Five microliters of cells were dispensed into 1,536-well, white, solid-bottom, TC-treated plates (Greiner Bio One) using a multidrop dispenser and incubated at 37 degrees C, 5% CO2, under a humidified atmosphere for 5 hours. Twenty-three nanoliters of compounds and controls (neutral control DMSO or positive control bortezomib at final concentration of 2.3 µM) were subsequently transferred by Kalypsys pintool. For primary screens, the MIPE collection was tested at 11-point dilutions (final concentrations range from 0.78 nM to 46 µM) and the NPC collection at 8-point dilutions (final concentrations range from 0.59 nM to 46 µM). Compounds tested in follow-up screens were assayed at 11-point dilutions. Cells were incubated for 48 hours, followed by addition of 3 µL of CellTiter-Glo (Promega). After a 15 min incubation at room temperature, samples were analyzed for luminescence intensity using a ViewLux High-throughput CCD imager equipped with clear filters.
Potency is read from the fitted curve at half-maximal effect.

Row | SMILES | Potency
1 | C[C@@]12OC(=O)[C@]1([C@@H](O)[C@@H]1C=CCCC1)NC(=O)[C@H]2CCCl | 293 nM (active)
2 | CC[C@H]1C=CC=CC[C@@H](C)[C@H](O)[C@@](C)(O)C(=O)[C@@H](C)[C@H](O)[C@@H](C)C(=O)[C@@H](C)[C@H](O)[C@@H](C)C=CC(=O)O[C@@H]2[C@@H](C)[C@H](CC1)O[C@]1(CC[C@H](C)[C@H](C[C@@H](C)O)O1)[C@H]2C | 117 nM (active)
3 | COC1=CC(C)=C[C@@H](C)[C@@H](O)[C@@H](C)CC(C)=CC=C[C@H](OC)[C@H]([C@@H](C)[C@@H](O)[C@H](C)[C@@]2(O)C[C@@H](O)[C@H](C)[C@@H](C(C)C)O2)OC1=O | inactive
4 | CC(C)(O)C=CC(=O)[C@](C)(O)[C@H]1[C@H](O)C[C@]2(C)[C@@H]3CC=C4[C@@H](C=C(O)C(=O)C4(C)C)[C@]3(C)C(=O)C[C@@]12C | 117 nM (active)
5 | CC(=Cc1csc(C)n1)[C@@H]1C[C@H]2O[C@@H]2CCC[C@H](C)[C@@H](O)[C@@H](C)C(=O)C(C)(C)[C@@H](O)CC(=O)O1 | 16.5 nM (active)
6 | CS(=O)(=O)c1ccc(C(=O)C2C(=O)CCCC2=O)c([N+](=O)[O-])c1 | inactive
7 | CC=C(C)C(=O)N[C@@H](c1ccccc1)[C@@H](O)C(=O)O[C@H]1C[C@@]2(O)[C@@H](OC(=O)c3ccccc3)[C@@H]3[C@]4(OC(C)=O)CO[C@@H]4C[C@H](O)[C@@]3(C)C(=O)[C@H](OC(C)=O)C(=C1C)C2(C)C | 29.3 nM (active)
8 | CC[C@@]1(O)C(=O)OCc2c1cc1n(c2=O)Cc2cc3ccccc3nc2-1 | 73.7 nM (active)
9 | CC(=Cc1csc(C)n1)[C@@H]1C[C@H]2O[C@]2(C)CCC[C@H](C)[C@@H](O)[C@@H](C)C(=O)C(C)(C)[C@@H](O)CC(=O)O1 | 3.3 nM (active)
10 | COc1ccc(C(=O)c2c(C)n(CCN3CCOCC3)c3cc(I)ccc23)cc1 | 14700 nM (active)
11 | CC1=C(O)C(=O)C=C2C1=CC=C1[C@@]2(C)CC[C@@]2(C)[C@@H]3C[C@](C)(C(=O)O)CC[C@]3(C)CC[C@]12C | 2330 nM (active)
12 | CC(C)(C)C(O)C(Oc1ccc(Cl)cc1)n1cncn1 (stereo not given) | inactive
13 | CCCCCC[C@H]1C(=O)O[C@H](C)[C@H](NC(=O)c2cccc(NC=O)c2O)C(=O)O[C@@H](C)[C@@H]1OC(=O)CC(C)C | 13.1 nM (active)
14 | CC(C)N[C@@H]1CCn2c(=O)[nH]c3cccc(c32)[C@@H]1O | inactive
15 | C[C@@H]1O[C@@H](O[C@@H]2C=C3CC[C@@H]4[C@@H](CC[C@]5(C)[C@H](c6ccc(=O)oc6)CC[C@@]45O)[C@@]3(C)CC2)[C@H](O)[C@H](O)[C@H]1O | 7.4 nM (active)
16 | C[C@@H]1CC[C@@]2(OC1)O[C@H]1C[C@H]3[C@@H]4CC=C5C[C@@H](O[C@@H]6O[C@H](CO)[C@@H](O[C@@H]7O[C@@H](C)[C@H](O)[C@@H](O)[C@@H]7O)[C@H](O)[C@@H]6O[C@@H]6O[C@@H](C)[C@H](O)[C@@H](O)[C@@H]6O)CC[C@]5(C)[C@@H]4CC[C@]3(C)[C@@H]1[C@H]2C | 2610 nM (active)
17 | Cc1[nH]nc2ccc(-c3cncc(OC[C@@H](N)Cc4c[nH]c5ccccc45)c3)cc12 | 3290 nM (active)
18 | O=C1C(I)=CC(=C(c2cc(I)c(O)c(I)c2)c2ccccc2C(=O)O)C=C1I | inactive
19 | CO[C@H]1CCC(O[C@H]2C[C@H]([C@]3(C)CC[C@]4(C[C@H](O)[C@@H](C)[C@@H]([C@@H](C)C=C(C)C(=O)[C@H](C)C[C@H](C)C(=O)O)O4)O3)O[C@]3(O[C@@H]([C@H]4O[C@@](O)(CO)[C@H](C)C[C@H]4C)C[C@H]3C)[C@H]2C)O[C@H]1C (stereo not given in full) | 2080 nM (active)
20 | O=C(Nc1ccncc1)C(=O)c1cn(Cc2ccc(Cl)cc2)c2ccccc12 | 369 nM (active)
21 | CCCN1CCO[C@@H]2c3cc(O)ccc3OC[C@@H]21 | inactive
22 | CCC(=O)OC1CCC2C3CCC4=CC(=O)CC[C@@]4(C)C3CC[C@]12C (stereo not given in full) | inactive
23 | COc1cc2cc(c1Cl)N(C)C(=O)C[C@H](OC(=O)C(C)C)[C@]1(C)O[C@H]1[C@H](C)[C@@H]1C[C@@](O)(NC(=O)O1)[C@H](OC)C=CC=C(C)C2 | 1 nM (active)
24 | O=[N+]([O-])c1c(Cl)c(Cl)cc(Cl)c1Cl | inactive
25 | O=C(O)COc1nc(Cl)c(Cl)cc1Cl | inactive
26 | COc1cc([C@@H]2c3cc4c(cc3[C@@H](O)C3COC(=O)C32)OCO4)cc(OC)c1O (stereo not given in full) | 293 nM (active)
27 | CC(=O)[O][Hg][c]1ccccc1 | 4140 nM (active)
28 | C[C@]12Cc3cn[nH]c3C[C@@H]1CC[C@@H]1[C@H]2CC[C@@]2(C)[C@H]1CC[C@]2(C)O | inactive
29 | CC(C)[C@]12O[C@@H]1[C@@H]1O[C@]13[C@]1(O[C@H]1C[C@@H]1C4=C(CC[C@@]13C)C(=O)OC4)[C@H]2O | 32.9 nM (active)
30 | CC=C(C)C(=O)O[C@H]1C(C)=C2[C@@H]3OC(=O)[C@@](C)(O)[C@@]3(O)[C@@H](OC(=O)CCC)C[C@](C)(OC(C)=O)[C@@H]2[C@@H]1OC(=O)CCCCCCC | inactive
